Reference: PubChem BioAssay (Tox21)
Inconclusive results are not listed. Activity calls are given as the source filed them. Unless noted, calls come from the whole dose curve; as a rule, active = well fitted curve in the direction sought with a large enough effect in the repeat runs; inconclusive = weak or mixed curves; inactive = no such curve, though single readings can be large; an effect the other way counts as inactive or inconclusive.

Legend:
[1] = qHTS assay to identify small molecule antagonists of the estrogen receptor alpha (ER-alpha) signaling pathway using the BG1 cell line in the presence of 0.1 nM 17-beta-estradiol - cell viability counter screen (AID 1259241); note: nearly all actives have a fitted effect of over 40% in size
In short: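 VM7Luc4E2, 4,000 cells/well, phenol red-free medium + 10% charcoal-stripped FBS; 24 hr plating; cpd + 0.1 nM E2 final, 22 hr 37C/5% CO2; CellTiter-Fluor 30 min, fluorescence.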

[2] = qHTS assay to identify small molecule antagonists of the androgen receptor (AR) signaling pathway using the MDA cell line in the presence of 0.5 nM R1881 - cell viability counter screen (AID 1259242); note: nearly all actives have a fitted effect of over 45% in size
In short: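 Fluorescence from CellTiter-Fluor, which reports protease activity of live cells, was read 30 min after reagent addition to MDA-kb2 cells that had been incubated 16 hr with compound and 0.5 nM R1881.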

[3] = target: Estrogen receptor (Homo sapiens) (UniProt P03372); assay: qHTS assay to identify small molecule antagonists of the estrogen receptor alpha (ER-alpha) signaling pathway using the BG1 cell line in the presence of 0.1 nM 17-beta-estradiol (AID 1259244); note: nearly all actives have a fitted effect of over 50% in size
In short: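 Quantitative high-throughput screen in VM7Luc4E2 cells: compound plus 0.1 nM E2 (final), 22 h, 37C, 5% CO2; ONE-Glo added, 30 min room temperature, luminescence measured.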

[4] = qHTS assay to identify small molecule HDAC inhibitors (AID 1259364); note: top concentration of the series differs between compounds; nearly all actives have a fitted effect of over 45% in size
In short: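 Endogenous HDAC class I/II activity was measured in wild-type HCT-116 cells by HDAC-Glo luminescence after 2 h compound treatment.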

[5] = qHTS assay to identify small molecule HDAC inhibitors - cell viability counter screen (AID 1259365); note: series mostly up to about 92 µM; nearly all actives have a fitted effect of over 50% in size
In short: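 Luminescence from CellTiter-Glo, developed 30min at room temperature, reports viability of wild-type HCT-116 cells treated 2hr with compounds at 37 C and 5% CO2 after overnight plating.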

[6] = qHTS assay to identify small molecule agonists of the sonic hedgehog signaling (Shh) pathway - cell viability counter screen (AID 1259366); note: nearly all actives have a fitted effect of over 50% in size
In short: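 Cytotoxicity counter screen run in the same wells as the Shh reporter assay. NIH/3T3 cells carrying a Gli1 response element–driven luciferase were treated with DMSO-dissolved compounds for 24hr, and live-cell protease activity was measured with CellTiter-Fluor.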

[7] = qHTS assay to identify small molecule antagonists of the sonic hedgehog signaling (Shh) pathway - cell viability counter screen (AID 1259367); note: nearly all actives have a fitted effect of over 55% in size
In short: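 Cells: 3T3 Gli1-Luc, 2,000/well, 4 hr pre-incubation. Compounds in DMSO, then conditioned medium. Incubation 24 hr, 37C, 5% CO2. CellTiter-Fluor at 23 hr, 1 hr, fluorescence.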

[8] = qHTS assay to identify small molecule agonists of the sonic hedgehog signaling (Shh) pathway (AID 1259368; calls by dose curve;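 note: NIH/3T3-derived 3T3Gli1-Luc cells carrying a stable Gli1-driven firefly luciferase reporter; series mostly up to about 92 µM; nearly all actives have a fitted effect of over 15% in size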)
In short: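 Luminescent signal was taken as a measure of Gli1-controlled luciferase expression in stably transfected NIH/3T3-derived cells that had been treated for 24 hr with compounds delivered in DMSO.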

[9] = qHTS assay to identify small molecule phospholipidosis (PLD) inducers (AID 1259344; active = well fitted curve in the direction sought with a large enough effect; an effect the other way counts as inactive or inconclusive)
In short: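 Phospholipidosis is scored by imaging LipidTOX-stained pits in HepG2 cells exposed to compound for 24 h at 37 C; pit counts and integrated intensities per well and per cell serve as outputs.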
% is set by controls: 0 for no effect and ±100 for the full control effect.

Sequence of Estrogen receptor (Homo sapiens) (P03372 whole entry, looked up): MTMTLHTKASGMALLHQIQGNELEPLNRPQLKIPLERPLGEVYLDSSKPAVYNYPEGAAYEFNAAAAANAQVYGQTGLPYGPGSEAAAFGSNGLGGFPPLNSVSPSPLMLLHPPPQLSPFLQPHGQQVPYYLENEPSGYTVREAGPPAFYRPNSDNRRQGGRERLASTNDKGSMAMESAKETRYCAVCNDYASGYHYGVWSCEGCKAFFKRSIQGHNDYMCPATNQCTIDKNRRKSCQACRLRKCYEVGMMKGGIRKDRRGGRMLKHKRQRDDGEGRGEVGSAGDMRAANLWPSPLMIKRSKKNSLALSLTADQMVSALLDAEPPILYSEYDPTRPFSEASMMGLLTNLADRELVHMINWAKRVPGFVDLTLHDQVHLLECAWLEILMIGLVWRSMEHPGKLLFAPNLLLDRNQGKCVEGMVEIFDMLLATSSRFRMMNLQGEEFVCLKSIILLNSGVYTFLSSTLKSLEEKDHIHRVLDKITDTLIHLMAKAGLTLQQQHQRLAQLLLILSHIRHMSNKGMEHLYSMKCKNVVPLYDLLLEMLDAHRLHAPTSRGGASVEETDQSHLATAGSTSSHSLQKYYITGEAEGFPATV

CC12CCC(CC1=O)C2(C)C (stereo not given)
inactive: outcome [1] | outcome [2] | outcome [3] | Potency [4] | outcome [5] | Potency [6] | outcome [7] | Potency [8]

C=C(C)C(=O)OCCCCCCCCCCCCCCCCCC
inactive: activity change, negative = cytotoxicity [1] 10.5% [at 19 µM] | viability change, negative = cytotoxic [2] 1.71% [at 19 µM] | activity change, negative = inhibition [3] 9.23% [at 19 µM] | activity change, negative = cytotoxicity [5] 3.83% [at 19 µM] | viability change, negative = cytotoxic [6] -3.3% [at 19 µM] | viability change, negative = cytotoxic [7] -2.33% [at 19 µM] | activity change [8] -0.0741% [at 18.9 µM, active compounds read high]

C(=C(c1ccccc1)c1ccccc1)c1ccccc1
inactive: outcome [1] | outcome [2] | outcome [3] | Potency [4] | outcome [5] | Potency [6] | outcome [7] | Potency [8]

Nc1ncnc2c1ncn2Cc1c(F)cccc1Cl
inactive: outcome [1] | outcome [2] | outcome [3] | outcome [5] | Potency [6] | outcome [7] | Potency [8]

CC(=O)OC(C)(C)C
inactive: outcome [1] | outcome [2] | outcome [3] | Potency [4] | outcome [5] | Potency [8]

CC(C)CCCC(C)CCCC(C)CCCCC(C)CCCC(C)CCCC(C)C (stereo not given)
inactive: outcome [1] | outcome [2] | Potency [9] | outcome [5] | Potency [6] | outcome [7] | Potency [8]

CC(C)N1C(=O)c2ccccc2C1=O
inactive: outcome [1] | outcome [2] | Potency [4] | outcome [5] | Potency [6] | outcome [7] | Potency [8]

O=C(O)C1CCC1
inactive: outcome [1] | outcome [2] | outcome [3] | outcome [5] | Potency [6] | Potency [8]

Cc1onc(-c2ccccc2)c1-c1ccc(S(N)(=O)=O)cc1
inactive: outcome [1] | outcome [2] | Potency [9] | Potency [4] | outcome [5] | outcome [7] | Potency [8]

O=S(=O)(c1cccc2cnccc12)N1CCCNCC1
inactive: outcome [1] | outcome [2] | Potency [9] | Potency [4] | outcome [5] | outcome [7] | Potency [8]

CCOC(=O)[C@H](CCc1ccccc1)N[C@@H](C)C(=O)N1CCC[C@H]1C(=O)O
inactive: outcome [1] | outcome [2] | Potency [9] | outcome [5] | Potency [6] | outcome [7] | Potency [8]

CC1=CC(=O)CCC1
inactive: outcome [1] | outcome [2] | Potency [4] | outcome [5] | Potency [6] | outcome [7] | Potency [8]

C=CCOc1nc(OCC=C)nc(OCC=C)n1
inactive: outcome [1] | outcome [2] | Potency [4] | outcome [5] | Potency [6] | outcome [7] | Potency [8]

CC(C)COC(=O)C(C)C
inactive: outcome [1] | outcome [2] | outcome [3] | outcome [5] | Potency [6] | Potency [8]

C=C[Si](OC)(OC)OC
inactive: outcome [1] | outcome [2] | outcome [3] | outcome [5] | Potency [6] | Potency [8]

C=C(C)[C@H]1CC=C(C)CC1
inactive: outcome [1] | outcome [2] | outcome [3] | outcome [5] | Potency [8]

COc1ccc2cc(C=O)ccc2c1
inactive: outcome [1] | outcome [2] | outcome [3] | outcome [5] | Potency [6] | outcome [7] | Potency [8]

CC(C)(C)N(CCO)CCO
inactive: outcome [1] | outcome [2] | outcome [3] | outcome [5] | outcome [7] | Potency [8]

NC(=O)Nc1nc2ccccc2[nH]1
inactive: outcome [1] | outcome [2] | outcome [3] | outcome [5] | outcome [7] | Potency [8]

CC(C)=CCC/C(C)=C/C(=O)O
inactive: outcome [1] | outcome [2] | outcome [3] | outcome [5] | Potency [6] | Potency [8]

CCO[Si](C)(OCC)OCC
inactive: outcome [1] | outcome [2] | outcome [3] | outcome [5] | Potency [6] | outcome [7] | Potency [8]

FC(F)(F)C(F)(F)C(F)(F)C(F)(F)C(F)(F)C(F)(F)C(F)(F)C(F)(F)C(F)(F)C(F)(F)F
inactive: activity change, negative = cytotoxicity [1] -0.635% [at 8.39 µM] | viability change, negative = cytotoxic [2] -3% [at 8.39 µM] | activity change, negative = inhibition [4] -3.49% [at 8.39 µM] | activity change, negative = cytotoxicity [5] 4.94% [at 8.39 µM] | viability change, negative = cytotoxic [6] 2.95% [at 8.39 µM] | viability change, negative = cytotoxic [7] 4.53% [at 8.39 µM] | activity change [8] -0.701% [at 8.39 µM, active compounds read high]

NS(=O)(=O)c1cc(C2(O)NC(=O)c3ccccc32)ccc1Cl (stereo not given)
inactive: outcome [1] | outcome [2] | Potency [9] | Potency [4] | outcome [5] | Potency [6] | Potency [8]

CN(C)N=Nc1ccccc1
inactive: outcome [1] | outcome [2] | Potency [4] | outcome [5] | Potency [6] | outcome [7] | Potency [8]

C=CC(=O)N1CCOCC1
inactive: outcome [1] | outcome [2] | Potency [4] | outcome [5] | Potency [6] | outcome [7] | Potency [8]

C=CCSCC1Nc2cc(Cl)c(S(N)(=O)=O)cc2S(=O)(=O)N1 (stereo not given)
inactive: outcome [1] | outcome [2] | Potency [9] | Potency [4] | outcome [5] | outcome [7] | Potency [8]
